Among the test systems are NCI-H23 lung; NCI-H226 lung; NCI-H322M lung; HOP-62 NSCLC; NCI-H460 lung; HOP-92 NSCLC; NCI-H522 lung; A549/ATCC NSCLC; 786-0 renal; COLO 205 colon; DU-145 prostate; MALME-3M melanoma; MDA-MB-231 breast; RXF 393 renal; SF-268 CNS; SF-295 CNS; SF-539 CNS; UACC-257 melanoma; M14 melanoma; K-562 leukemia.
Common to all, as to test: NCI-60 one-dose screen, 48 h (100 = growth as untreated, 0 = no growth, -100 = all killed)
Settings in all cases: 10 µM unless noted

About 83,000 compounds went through this panel and 20% of them were active in at least one assay; those are over-represented in the sample as a whole.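 Compound tested at a single concentration for 48 hours in 96-well plates; a percent growth value below 10 was scored as active.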 Unmarked numbers belong to inactive results. Activity calls are given as the source filed them.

Consider `CC(=O)O[C@@H]1CC[C@]2(C)[C@H]3CC[C@]4(C)C(=O)CC[C@H]4[C@@H]3C[C@@H]3SC(N)=N[C@@]32C1`, for which the growth with NCI-H23 lung is 79.6%; in the assay with NCI-H226 lung it was 83.4%; with NCI-H322M lung it was 89.7%; in the assay on HOP-62 NSCLC, 70.1%; with NCI-H460 lung, 38.7%; in the assay with HOP-92 NSCLC, 78.8%. For the same compound, the growth is 8.26% (active) in the assay with NCI-H522 lung; 47.4% in the assay on A549/ATCC NSCLC; 58.8% in the assay with 786-0 renal; 48.8% in the assay with COLO 205 colon; 79.2% in the assay on DU-145 prostate; 55.4% with MALME-3M melanoma. In addition, the growth with MDA-MB-231 breast was 68.2%; in the assay with RXF 393 renal, 79.7%; in the assay on SF-268 CNS, 73.9%; with SF-295 CNS, 42.7%; in the assay on SF-539 CNS, 51.3%; with UACC-257 melanoma it was 67.1%.

On to `Cc1c2cc(Cl)c3ccccc3c2c[n+]2ccccc12`, for which the growth with NCI-H23 lung is 47.8%; in the assay on NCI-H226 lung, 43.5%; in the assay with NCI-H322M lung, 31.3%; in the assay with HOP-62 NSCLC, 12.3%; with NCI-H460 lung, 55.7%; in the assay with HOP-92 NSCLC it was 75.4%. The growth with NCI-H522 lung is 17.1%; in the assay with A549/ATCC NSCLC, 40.5%; with 786-0 renal it was 16.1%; in the assay on COLO 205 colon it was 56.1%; in the assay with DU-145 prostate, 78.3%; in the assay on MALME-3M melanoma it was -16.2% (active). The growth is 82.5% in the assay on MDA-MB-231 breast; -36.3% (active) with SF-268 CNS; 18.3% in the assay with SF-295 CNS; 26.3% in the assay on SF-539 CNS; 47.5% with M14 melanoma.

With `ClCCN(CCCl)c1ccc(/C=N\N=C\c2ccc(N(CCCl)CCCl)cc2)cc1`, the growth with NCI-H23 lung was 62%; with NCI-H226 lung, 28.9%; with NCI-H322M lung, 74.2%; in the assay with HOP-62 NSCLC it was 39.1%; with NCI-H460 lung, 14.7%; in the assay with HOP-92 NSCLC, 76.7%. The growth with NCI-H522 lung was 11.1%; in the assay with A549/ATCC NSCLC, 13.6%; with 786-0 renal, 31.7%; in the assay on COLO 205 colon, 37.4%; with DU-145 prostate, 42.4%; in the assay on MALME-3M melanoma, 109%. Further, the growth with MDA-MB-231 breast is 64.9%; in the assay on SF-268 CNS it was 40.7%; in the assay on SF-295 CNS, 10.7%; with SF-539 CNS it was 1.3% (active); with UACC-257 melanoma, 31%; with M14 melanoma, 12.9%.

As to `COC(=O)CCC1=C(C)c2cc3[n-]c(cc4nc(cc5[n-]c(cc1n2)c(CCC(=O)OC)c5C)C=C4C)cc3C.[Cd+2]`, the growth is 19.1% in the assay with NCI-H23 lung; 19.8% with NCI-H226 lung; 95.5% in the assay with NCI-H322M lung; 65.7% in the assay on HOP-62 NSCLC; -27.3% (active) with NCI-H460 lung; 3.42% (active) in the assay on HOP-92 NSCLC. Moreover, the growth was -70.1% (active) in the assay on NCI-H522 lung; 56.1% with A549/ATCC NSCLC; 75.2% in the assay on 786-0 renal; 22.4% with COLO 205 colon; 9.35% (active) with DU-145 prostate; 20.5% in the assay with MALME-3M melanoma. For the same compound, the growth with MDA-MB-231 breast is 34.9%; in the assay on RXF 393 renal, 65.7%; in the assay on SF-268 CNS, 11.6%; in the assay with SF-295 CNS, 61.9%; with SF-539 CNS, 62.2%; in the assay on UACC-257 melanoma, 78.7%. Besides, the growth in the assay with M14 melanoma is 57.9%.

For `N/C(=N/N=C/c1ccncc1)N[N+](=O)[O-]`, the growth in the assay on NCI-H23 lung was 99.5%; in the assay on NCI-H226 lung, 99.2%; with NCI-H322M lung, 99.5%; with HOP-62 NSCLC, 89.3%; in the assay with NCI-H460 lung, 112%; in the assay with HOP-92 NSCLC it was 115%. Besides, the growth was 101% with NCI-H522 lung; 98.3% in the assay with A549/ATCC NSCLC; 102% in the assay with COLO 205 colon; 108% in the assay on DU-145 prostate; 90% in the assay on K-562 leukemia; 96.2% in the assay on MALME-3M melanoma. In addition, the growth in the assay with RXF 393 renal was 121%; in the assay on SF-268 CNS, 102%; in the assay on SF-295 CNS, 99.5%; in the assay on SF-539 CNS, 94.3%; in the assay on UACC-257 melanoma, 102%; in the assay with M14 melanoma, 104%.

Turning to `CCC(CC)CC1(C)CC2(C)CCOC2OO1` (configuration not stated), the growth is 102% in the assay on NCI-H23 lung; 99% in the assay on NCI-H226 lung; 109% in the assay with NCI-H322M lung; 97.9% in the assay with HOP-62 NSCLC; 108% in the assay with NCI-H460 lung; 96.2% with HOP-92 NSCLC. Also, the growth is 90.9% in the assay with NCI-H522 lung; 98.9% with A549/ATCC NSCLC; 101% with 786-0 renal; 118% in the assay with COLO 205 colon; 107% in the assay with DU-145 prostate; 112% with MALME-3M melanoma. The growth in the assay on MDA-MB-231 breast is 100%; with RXF 393 renal, 111%; in the assay on SF-268 CNS, 110%; with SF-295 CNS, 101%; with SF-539 CNS, 99.1%; with UACC-257 melanoma it was 98%. Also, in the assay on M14 melanoma, the growth was 115%.

For `CCOC(=O)N1CC1`, the growth in the assay with NCI-H23 lung is 107%; with NCI-H226 lung, 104%; with NCI-H322M lung it was 105%; in the assay on HOP-62 NSCLC, 99.8%; in the assay with NCI-H460 lung, 107%; in the assay with HOP-92 NSCLC, 53%. Also, the growth was 92.4% in the assay with NCI-H522 lung; 99.9% with A549/ATCC NSCLC; 102% in the assay with 786-0 renal; 91.3% in the assay with COLO 205 colon; 110% with DU-145 prostate; 108% in the assay on MALME-3M melanoma. Also, the growth in the assay with MDA-MB-231 breast was 99.2%; in the assay with RXF 393 renal, 106%; in the assay with SF-268 CNS, 98.6%; with SF-295 CNS it was 97.8%; in the assay with SF-539 CNS, 103%; with UACC-257 melanoma it was 101%. The growth in the assay with M14 melanoma was 96.5%.

For `COc1ccc(/C=C/c2cc(OC)c(OC)c(OC)c2)cc1NC(=O)/C=C/c1ccc(F)cc1`, the growth in the assay on NCI-H23 lung is 6.1% (active); in the assay with NCI-H226 lung it was 36.6%; with NCI-H322M lung it was 55.5%; with HOP-62 NSCLC it was 24.9%; in the assay with NCI-H460 lung, 14.6%; in the assay with HOP-92 NSCLC it was 93.1%. Also, the growth was -8.36% (active) in the assay with NCI-H522 lung; 38% in the assay with A549/ATCC NSCLC; 37.8% in the assay on 786-0 renal; -26.3% (active) in the assay with COLO 205 colon; 10.1% in the assay on DU-145 prostate; 42.7% with MALME-3M melanoma. For the same compound, the growth in the assay on MDA-MB-231 breast was 56.1%; in the assay with RXF 393 renal, -19.1% (active); in the assay with SF-268 CNS it was 45.2%; with SF-295 CNS, -2.11% (active); with SF-539 CNS, -0.885% (active); in the assay with UACC-257 melanoma it was 59.3%. In addition, the growth in the assay on M14 melanoma is 13.4%.
